In PubChem BioAssay (NCATS):
Inconclusive results are not listed. Where a call stands in place of a potency, no number is given. Activity calls are given as the source filed them. Calls follow the shape of the dose curve; as a rule, active = well fitted cell-killing curve with a large enough effect; inconclusive = small, poorly fitted or top-dose-only effect, or effect the other way; inactive = no such curve, though single readings can be large or run the other way.

Assay: Quantitative highthroughput screen to assess conditional lethalithy of NOMO1 cells grown in Human Plasma-Like Medium with dialyzed fetal bovine serum (HPLM+ds) (AID 1963878); also: nearly all actives have a fitted effect of over 35% in size
Conditions: NOMO1 AML cells in HPLM+ds, CellTiter-Glo viability, 48 h; series mostly up to 45.8 µM
From the text: Assay Provider: Jason Cantor Ph.D.
Department of Biochemistry
University of Wisconsin-Madison, Madison, WI, USA
Chemical screening studies have identified drug sensitivities across hundreds of cancer cell lines but most putative therapeutics fail to translate. Discovery and development of drug candidates in models that more accurately reflect nutrient levels in human blood is a major challenge. Here we performed high-throughput screens in conventional versus Human Plasma-Like Medium (HPLM) to identify compounds that were "missed" when screening using the artificial culture condition. Sets of conditional anticancer compounds spanned phases of clinical development and included non-oncology drugs were assessed. […] We also traced conditional phenotypes for several chemotherapeutics to availability of HPLM-specific metabolites and confirmed others for compounds whose reported targets are encoded by nonessential genes. Our findings establish generalizable strategies for exploiting conditional lethality in HPLM to reveal therapeutic candidates and mechanisms of action in cancer cells.
Described herein are the results of each viability screens against three cell lines: NOMO1 (an acute myeloid leukemia cell line); P12-Ichikawa (a T-cell acute lymphoblastic leukemia); and SEM (a B-cell ALL). Each assay was screened using 3 different cell culture media: homemade human plasma-Like medium with 10% dialyzed fetal bovine serum (HPLM+ds); RPMI1640 with 10% untreated FBS and 5mM glucose (RPMI+s); and RPMI1640 with 10% dialyzed fetal bovine serum and 5 mM glucose (RPMI+ds).
PROTOCOL TABLE (as described by Inglese J, Shamu CE and Guy RK. 2007)
SEQUENCE No. (e.g., 1, 2, 3, etc.); […] (e.g., Cells, Incubation, Reagent, etc.); VALUE and DESCRIPTION.
1; Cells; 5 uL; white, solid bottom 1536-well Greiner assay plate.
2; Compounds; 23 nL; Kalypsis pin tool (Wako USA) equipped with a 1536-well pin head to transfer to the assay plates.
3; Incubation; 48 hours; 37C incubation.
4; Reagent; 3 uL; CellTiter Glo (Promega).
5; Incubation; 5 min, room temperature
6; Detection; Luminescence, Viewlux PerkinElmer.
NOTES (numbers refer to Sequence numbers above)
1. Briefly, 5 ul of cell reagent was dispensed using a Multidrop Combi Dispenser. The NOMO1 and SEM cells were plated at 500 cells/well and the P12-Ichikawa line at 1000 cells/well.
2. After seeding the cells, 23 nL of MIPE 4.1 library compounds (in DMSO) were added to each plate using a Kalypsys 1536 Pintool dispenser. Bortezomib at final concentration of […] and DMSO were added to each plate as positive and negative controls respectively. For each screen, MIPE 4.1 compounds were added over an eleven-point concentration range […] in 3-fold dilutions.
3. Each plate was covered with a stainless steel gasketed lid to prevent evaporation and incubated for 48 hour at 37C, 95% relative humidity, and 5% CO2.
4-5. Three microliter CellTilter-GloTM luminescent substrate mix (Promega) reagent was added to the assay plate and incubated at room temperature for 5 min.
6. The luminescence signal was measured using a ViewLux (PerkinElmer) multiplate reader with a 2 second exposure time per plate. Data for each compound were normalized as percent viability such that measurements for DMSO and the empty well controls in each plate were defined as 100% and 0%, respectively.
Potency is read from the fitted curve at half-maximal effect.

Row | SMILES | Potency
1 | O=c1[nH]c2ccccc2n1CCCN1CCC(n2c(=O)[nH]c3cc(Cl)ccc32)CC1 | inactive
2 | O=[N+]([O-])c1ncc[nH]1 | inactive
3 | Cc1c(C(=O)Nc2cccc(C(F)(F)F)c2)cc(-c2ccccc2)n1CCCN1CCOCC1 | inactive
4 | O=C(Nc1ccncc1)C(=O)c1cn(Cc2ccc(Cl)cc2)c2ccccc12 | 59 nM (active)
5 | Cn1cc(C2=C(c3cn(C4CCN(Cc5ccccn5)CC4)c4ccccc34)C(=O)NC2=O)c2ccccc21 | inactive
6 | CCOP(=O)(OCC)C(C)NC(=O)N(CCCl)N=O (stereo not given) | inactive
7 | O=P1(N(CCCl)CCCl)NCCCO1 (stereo not given) | inactive
8 | CSCC[C@@H](NC(=O)[C@@H](Cc1ccccc1)NC(=O)CNC(=O)CNC(=O)[C@@H](N)Cc1ccc(O)cc1)C(=O)O | inactive
9 | CC=C(C)C(=O)O[C@H]1C(C)=C2[C@@H]3OC(=O)[C@@](C)(O)[C@@]3(O)[C@@H](OC(=O)CCC)C[C@](C)(OC(C)=O)[C@@H]2[C@@H]1OC(=O)CCCCCCC | 66.2 nM (active)
10 | Cc1ncc(OC[C@@]2(c3cccc(F)c3)C[C@H]2C(=O)Nc2ccc(F)cn2)c(C)n1 | inactive
11 | CC(C)(C)c1cc(C=C(C#N)C#N)cc(Br)c1O | inactive
12 | CC1(N2CCC(n3c([C@@H]4CCCNC4)nc4ccccc43)CC2)CCCCCCC1 | 13200 nM (active)
13 | C[C@H]([C@H](O)CCC(C)(C)O)[C@H]1CC[C@@]2(O)C3=CC(=O)[C@@H]4C[C@@H](O)[C@@H](O)C[C@]4(C)[C@@H]3CC[C@]12C | inactive
14 | CC(C)(C)[C@]1(O)C[C@@H]2OC(=O)C[C@@]23C(=O)O[C@@H]2OC(=O)[C@H](O)C213 (stereo not given in full) | inactive
15 | C[C@]12CCC(=O)C=C1CC[C@@H]1[C@H]3CC[C@](C)(O)[C@@]3(C)CC[C@@H]12 | inactive
16 | C[C@]12Cc3cn[nH]c3C[C@@H]1CC[C@@H]1[C@H]2CC[C@@]2(C)[C@H]1CC[C@]2(C)O | inactive
17 | C[C@]12CCC(=O)C(O)=C1CC[C@@H]1[C@H]3CCC(=O)[C@@]3(C)CC[C@@H]12 | inactive
18 | CCC1(c2ccc(N)cc2)CCC(=O)NC1=O (stereo not given) | inactive
19 | COc1cccc2c1[C@]13CCN(CC4CC4)[C@H](C2)[C@]1(OC)CCC(=O)C3 | inactive
20 | Cc1[nH]nc2ccc(-c3cncc(OC[C@@H](N)Cc4c[nH]c5ccccc45)c3)cc12 | 526 nM (active)

Row | SMILES | Potency
21 | CCOC(=O)c1c(C(C#N)=CN)c2ccc(Cl)c(Cl)c2n1C | inactive
22 | Cc1c(N)nc([C@H](CC(N)=O)NC[C@@H](N)C(N)=O)nc1C(=O)N[C@H](C(=O)N[C@@H](C)[C@H](O)[C@@H](C)C(=O)N[C@@H](C(=O)NCCc1nc(-c2nc(C(=O)NCCC[S+](C)C)cs2)cs1)[C@@H](C)O)C(O[C@H]1O[C@H](CO)[C@H](O)[C@@H](O)[C@@H]1O[C@H]1O[C@H](CO)[C@@H](O)[C@H](OC(N)=O)[C@H]1O)c1cnc[nH]1 (stereo not given in full) | 935 nM (active)
23 | COc1ccc2c(c[n+](C)c3c4cc5c(cc4ccc23)OCO5)c1OC | 20900 nM (active)
24 | COC1(CS(=O)c2ccccc2)CCN(CCc2c[nH]c3ccc(F)cc23)CC1 (stereo not given) | 26400 nM (active)
25 | C[C@@H]1C[C@@H]([C@H](O)CC2CC(=O)NC(=O)C2)C(=O)[C@@H](C)C1 | 1180 nM (active)
26 | CN(C)CCc1ccc(O)cc1 | inactive
27 | C#CC1(O)CCC2C3CCC4=CC(=O)CCC4(C)C3CCC21C (stereo not given) | inactive
28 | CN(C)CCN(C)CCc1ccc(Cl)c(Cl)c1 | inactive
29 | CCOC(=O)c1cncn1[C@H](C)c1ccccc1 | inactive
30 | COC1=CC(C)=C[C@@H](C)[C@@H](O)[C@@H](C)CC(C)=CC=C[C@H](OC)[C@H]([C@@H](C)[C@@H](O)[C@H](C)[C@@]2(O)C[C@@H](O)[C@H](C)[C@@H](C(C)C)O2)OC1=O | 66.2 nM (active)
31 | C[C@]12CC[C@H]3[C@@H](CCC4=CC(=O)CC[C@@]43C)[C@H]1CC[C@H]2O | inactive
32 | CC(=Cc1csc(C)n1)[C@@H]1C[C@H]2O[C@]2(C)CCC[C@H](C)[C@@H](O)[C@@H](C)C(=O)C(C)(C)[C@@H](O)CC(=O)O1 | inactive
33 | Cn1c(CCCC(=O)O)nc2cc(N(CCCl)CCCl)ccc21 | inactive
34 | CC(C)CC(N(C)C)C1(c2ccc(Cl)cc2)CCC1 (stereo not given) | inactive
35 | COC[C@@H](NC(C)=O)C(=O)NCc1ccccc1 | 18700 nM (active)
36 | O=C(O)C(=O)c1cn(Cc2ccccc2)c2ccc(-c3ccc(OC(F)(F)F)cc3)cc12 | inactive
37 | C1=C2CCCN[C@H]2[C@@H]2C[C@H]1[C@@H]1CCCCN1C2 | inactive
38 | CC(=O)N(C)c1cccc(-c2ccnc3c(C(=O)c4cccs4)cnn23)c1 | inactive
39 | C[C@@]12OC(=O)[C@]1([C@@H](O)[C@@H]1C=CCCC1)NC(=O)[C@H]2CCCl | 166 nM (active)
40 | c1cc2c(cc1[C@H]1OC[C@H]3[C@H]1CO[C@H]3c1ccc3c(c1)OCO3)OCO2 | inactive
